Measurements: PubChem BioAssay AID1159580 (chemical genetic matrix, 2015)
The campaign covered roughly 5,500 compounds. About 2,000 (36%) were called active. Another 18% or so got no clear call; they are omitted. Rule as the data show it: active = normalized growth mostly below about 0.91 (no sharp cut-off); inconclusive = no clear call, values can overlap the other calls; inactive = mostly above about 0.92. The list shows a part of the results.

Experiment: chemical genetic growth profiling, strain panel (AID 1159580);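 also: tested at 20 µM; growth read once vehicle control cultures reached saturation at 30 °C; 1 = growth at the plate median or of vehicle wells; lower values mean less growth of the strain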
Conditions: growth OD

Measured: normalized growth

CCCN1C[C@H](CSC)C[C@@H]2c3cccc4[nH]cc(c34)C[C@H]21
inactive: S. cerevisiae deletion strains, locus YKL009W, strain mrt4, active compounds read low 1.01 | S. cerevisiae deletion strains, locus YKL068W, active compounds read low 1.02 | S. cerevisiae deletion strains, locus YKL085W, strain MDH1 (second series), active compounds read low 1 | S. cerevisiae deletion strains, locus YKL085W, strain MDH1, active compounds read low 1 | S. cerevisiae deletion strains, locus YKL160W, strain elf1, active compounds read low 1.01 | S. cerevisiae deletion strains, locus YKL190W, strain CNB1, active compounds read low 0.995 | S. cerevisiae deletion strains, locus YKR001C, strain vps1, active compounds read low 1.02 | S. cerevisiae deletion strains, locus YKR026C, strain gcn3, active compounds read low 1.02 | S. cerevisiae deletion strains, locus YKR091W, strain srl3, active compounds read low 0.997 | S. cerevisiae deletion strains, locus YLL001W, strain dnm1, active compounds read low 1 | S. cerevisiae deletion strains, locus YLL026W, active compounds read low 1.01 | S. cerevisiae deletion strains, locus YLL041C, strain sdh2, active compounds read low 0.995 | S. cerevisiae deletion strains, locus YLR027C, strain aat2, active compounds read low 1 | S. cerevisiae deletion strains, locus YLR039C, strain RIC1, active compounds read low 1.11 | S. cerevisiae deletion strains, locus YLR058C, strain SHM2, active compounds read low 1.01 | S. cerevisiae deletion strains, locus YLR102C, strain apc9, active compounds read low 1.03 | S. cerevisiae deletion strains, locus YLR113W, strain HOG1, active compounds read low 1.06 | S. cerevisiae deletion strains, locus YLR221C, strain rsa3, active compounds read low 1 | S. cerevisiae deletion strains, locus YLR258W, strain gsy2, active compounds read low 1.01 | S. cerevisiae deletion strains, locus YLR262C, strain YPT6 (second series), active compounds read low 1.07 | S. cerevisiae deletion strains, locus YLR262C, strain YPT6, active compounds read low 1.09 | S. cerevisiae deletion strains, locus YLR268W, strain sec22, active compounds read low 1 | S. cerevisiae deletion strains, locus YLR320W, strain mms22, active compounds read low 0.984 | S. cerevisiae deletion strains, locus YLR330W, strain CHS5, active compounds read low 0.999 | S. cerevisiae deletion strains, locus YLR342W, strain FKS1 (second series), active compounds read low 1.01 | S. cerevisiae deletion strains, locus YLR342W, strain FKS1, active compounds read low 1 | S. cerevisiae deletion strains, locus YLR357W, strain rsc2, active compounds read low 0.982 | S. cerevisiae deletion strains, locus YLR370C, strain arc18, active compounds read low 1.01 | S. cerevisiae deletion strains, locus YLR371W, strain rom2, active compounds read low 1.02 | S. cerevisiae deletion strains, locus YLR384C, strain iki3, active compounds read low 1 | S. cerevisiae deletion strains, locus YLR418C, strain cdc73, active compounds read low 0.985 | S. cerevisiae deletion strains, locus YML016C, strain PPZ1, active compounds read low 0.998 | S. cerevisiae deletion strains, locus YML032C, strain rad52, active compounds read low 1.03 | S. cerevisiae deletion strains, locus YML120C, strain ndi1, active compounds read low 1.02 | S. cerevisiae deletion strains, locus YML124C, strain tub3, active compounds read low 1.02 | S. cerevisiae deletion strains, locus YMR058W, strain fet3, active compounds read low 0.999 | S. cerevisiae deletion strains, locus YMR078C, strain ctf18, active compounds read low 1.03 | S. cerevisiae deletion strains, locus YMR125W, strain sto1, active compounds read low 1.02 | S. cerevisiae deletion strains, locus YMR129W, active compounds read low 1.02 | S. cerevisiae deletion strains, locus YMR205C, strain PFK2, active compounds read low 1.02 | S. cerevisiae deletion strains, locus YMR223W, strain ubp8, active compounds read low 1.02 | S. cerevisiae deletion strains, locus YMR231W, strain pep5, active compounds read low 1.02 | S. cerevisiae deletion strains, locus YMR263W, strain SAP30, active compounds read low 0.979 | S. cerevisiae deletion strains, locus YMR307W, strain GAS1, active compounds read low 1.03 | S. cerevisiae deletion strains, locus YNL067W, strain RPL9B, active compounds read low 0.975 | S. cerevisiae deletion strains, locus YNL071W, strain lat1, active compounds read low 1.02 | S. cerevisiae deletion strains, locus YNL128W, strain TEP1, active compounds read low 0.984 | S. cerevisiae deletion strains, locus YNL153C, strain GIM3, active compounds read low 0.983 | S. cerevisiae deletion strains, locus YNL183C, strain NPR1, active compounds read low 0.991 | S. cerevisiae deletion strains, locus YNL209W, strain ssb2, active compounds read low 1 | S. cerevisiae deletion strains, locus YNL233W, strain BNI4, active compounds read low 0.981 | S. cerevisiae deletion strains, locus YNL248C, strain rpa49, active compounds read low 0.945 | S. cerevisiae deletion strains, locus YNL250W, strain rad50, active compounds read low 1 | S. cerevisiae deletion strains, locus YNL271C, strain bni1, active compounds read low 1.02 | S. cerevisiae deletion strains, locus YNL298W, strain CLA4, active compounds read low 1.02 | S. cerevisiae deletion strains, locus YNL307C, strain MCK1, active compounds read low 1.03 | S. cerevisiae deletion strains, locus YNL322C, strain KRE1 (second series), active compounds read low 1.01 | S. cerevisiae deletion strains, locus YNL322C, strain KRE1, active compounds read low 1 | S. cerevisiae deletion strains, locus YNR049C, strain mso1, active compounds read low 1.01 | S. cerevisiae deletion strains, locus YNR052C, strain pop2, active compounds read low 1.02 | S. cerevisiae deletion strains, locus YOL006C, strain TOP1, active compounds read low 0.966 | S. cerevisiae deletion strains, locus YOL012C, strain htz1 0.77 | S. cerevisiae deletion strains, locus YOL147C, strain pex11, active compounds read low 1.02 | S. cerevisiae deletion strains, locus YOR001W, strain rrp6, active compounds read low 0.983 | S. cerevisiae deletion strains, locus YOR061W, strain CKA2, active compounds read low 0.992 | S. cerevisiae deletion strains, locus YOR069W, strain VPS5, active compounds read low 0.989 | S. cerevisiae deletion strains, locus YOR070C, strain gyp1, active compounds read low 0.997 | S. cerevisiae deletion strains, locus YOR080W, strain dia2, active compounds read low 1.02 | S. cerevisiae deletion strains, locus YOR083W, strain WHI5, active compounds read low 0.966 | S. cerevisiae deletion strains, locus YOR106W, strain vam3, active compounds read low 1.01 | S. cerevisiae deletion strains, locus YOR136W, strain idh2, active compounds read low 1.02 | S. cerevisiae deletion strains, locus YOR144C, strain elg1, active compounds read low 1.01 | S. cerevisiae deletion strains, locus YOR184W, strain ser1, active compounds read low 1.05 | S. cerevisiae deletion strains, locus YOR231W, strain MKK1, active compounds read low 1.08 | S. cerevisiae deletion strains, locus YOR265W, strain rbl2, active compounds read low 1.02 | S. cerevisiae deletion strains, locus YOR270C, strain vph1, active compounds read low 1.07 | S. cerevisiae deletion strains, locus YOR290C, strain snf2, active compounds read low 1 | S. cerevisiae deletion strains, locus YOR316C, strain cot1, active compounds read low 1.02 | S. cerevisiae deletion strains, locus YPL051W, strain arl3, active compounds read low 1.01 | S. cerevisiae deletion strains, locus YPL055C, strain LGE1, active compounds read low 0.946 | S. cerevisiae deletion strains, locus YPL078C, strain atp4, active compounds read low 1.01 | S. cerevisiae deletion strains, locus YPL106C, strain sse1, active compounds read low 1.03 | S. cerevisiae deletion strains, locus YPL240C, strain hsp82, active compounds read low 1.01 | S. cerevisiae deletion strains, locus YPL241C, strain CIN2, active compounds read low 1.03 | S. cerevisiae deletion strains, locus YPL256C, strain CLN2, active compounds read low 1.06 | S. cerevisiae deletion strains, locus YPR119W, strain clb2, active compounds read low 1.02 | S. cerevisiae deletion strains, locus YPR141C, strain kar3, active compounds read low 1.01 | S. cerevisiae deletion strains, locus YPR163C, strain tif3, active compounds read low 1.02 | S. cerevisiae deletion strains, locus YPR167C, strain met16, active compounds read low 1.02 | S. cerevisiae deletion strains, strain wtn01, active compounds read low 0.995 | S. cerevisiae strains, strain wild type, active compounds read low 0.997
